# Several values for one entry are separate records, joined by “and”; a condition that tells them apart may be missing. Equal values may be shown once. The panel holds about 83,000 compounds, 20% with a hit somewhere; the sample as a whole holds those more often.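 A percent growth of 40 corresponds to 60% growth inhibition; 0 means no net growth; -100 means all cells died. Active threshold: below 10.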 A number with no mark means an inactive call. Activity calls are given as the source filed them.
# Legend:
# Assay in all cases: NCI-60 one-dose screen, 48 h (100 = growth as untreated, 0 = no growth, -100 = all killed)
# Conditions in all cases: 10 µM unless noted
# T-47D breast = test system: T-47D breast
# BT-549 breast = test system: BT-549 breast
# MDA-MB-435 melanoma = test system: MDA-MB-435 melanoma
# SW-620 colon = test system: SW-620 colon
# MCF7 breast = test system: MCF7 breast
# HCT-116 colon = test system: HCT-116 colon
# HCC-2998 colon = test system: HCC-2998 colon
# KM12 colon = test system: KM12 colon
# MDA-MB-468 breast = test system: MDA-MB-468 breast
SMILES,growth (T-47D breast),growth (BT-549 breast),growth (MDA-MB-435 melanoma),growth (SW-620 colon),growth (MCF7 breast),growth (HCT-116 colon),growth (HCC-2998 colon),growth (KM12 colon),growth (MDA-MB-468 breast)
CCC(C)(C)c1ccc(OCCCCCCN2CCN(c3ccncc3)CC2)cc1,-44.4% (active),-44.2% (active),-0.134% (active),-62% (active),-58.1% (active),-69.3% (active),-74.1% (active),7.93% (active),-81.5% (active)
COc1cc(C2CC(c3ccc(S(=O)(=O)NCCNc4nc(Nc5ccc(F)cc5)nc(N(C)C)n4)cc3)=Nc3c(N)nc(N)nc3N2)cc(OC)c1OC (configuration not stated),56.2%,62.8%,87.1%,96.3%,51.1%,82.6%,87.5%,95.5%,0.318% (active)
Cc1cc(=O)oc2cc(OCCOc3ccc(/C=C/C(=O)Nc4ccccc4N)cc3)ccc12,15.3%,-49.2% (active),42.7%,27.4%,5.65% (active),16.1%,37.9%,13.7%,-45% (active)
CC1CN(c2oc(-c3ccc([N+](=O)[O-])cc3)nc2C#N)CC(C)O1 (configuration not stated),97.4%,107%,100%,102%,88.4%,108%,101%,103%,125%
COc1ccc(/C=C2\C(=N)N=C(SCc3nc4ccccc4[nH]3)NC2=O)cc1,87.9%,106%,105%,98.8%,99.1%,105%,116%,105%,119%
N/C(=N\c1nc2ccccc2s1)NC(=O)Nc1c(Cl)cccc1Cl,18%,37.3%,-17.9% (active),25.6%,15.6%,22.7%,68.6%,21.4%,-4.05% (active)
O=C1NC(=O)c2c1c1c3cc(Br)ccc3[nH]c1c1oc3ccc(F)cc3c21,-20.1% (active),15.1%,33.7%,3.59% (active),-47.5% (active),0.579% (active),-9.47% (active),15.1%,-51.8% (active)
Cc1occc1C(=O)NN1C(=O)/C(=C/C=C/c2ccc([N+](=O)[O-])o2)SC1=S,-15.9% (active),-91% (active),-66.2% (active),-43.2% (active),-33% (active),-73.2% (active),-75% (active),-66.2% (active),-52.3% (active)
CCOc1ccc(C(=O)NC(=S)Nc2ccc(S(N)(=O)=O)cc2)cc1,74.3% [100 µM],99.1% [100 µM],99.1% [100 µM],104% [100 µM],97.6% [100 µM],97.9% [100 µM],99.5% [100 µM],97.8% [100 µM],83.9% [100 µM]
Cc1cc(=O)oc2cc(OCCCOc3ccc(/C=C/C(=O)Nc4ccccc4N)cc3)ccc12,9.28% (active),-59.7% (active),38.3%,26.8%,4.44% (active),17.2%,27.3%,12.6%,-48.1% (active)
O=c1[nH]c2ccccc2cc1CSc1cccc(Nc2nccc(-c3ccc4ccccc4c3)n2)c1,60.9%,85.4%,87.9%,105%,85.1%,79.7%,97.3%,95.9%,80.4%
O=C1c2c(c3c4cc(F)ccc4oc3c3[nH]c4ccc(Br)cc4c23)C(=O)N1O,23.9%,1.19% (active),37.1%,34.9%,15.6%,34.5%,63.5%,34.5%,46.4%
COc1cc(C2CC(c3cc(OC)c(OC)c(OC)c3)=NN2C(C)=O)ccc1OCc1ccc(F)cc1 (configuration not stated),24.8%,44.9%,62.5%,58.5%,34.7%,31.5%,86%,57.1%,47.1%
Cc1ccc(-c2nc(Nc3ccccc3S(N)(=O)=O)c3ccccc3n2)cc1,90.8%,115%,85.4%,85.8%,81.6%,40%,104%,65.3%,98.4%
COc1ccc(/C=C/c2nc3ccccc3n3c(-c4ccc(Cl)cc4)nnc23)cc1,80.6%,114%,96.1%,99.2%,73.1%,88.3%,110%,93.1%,106%
Cc1ccc(/C=C/c2n(Cc3ccc4ccccc4c3)c3ccccc3[n+]2Cc2ccc3ccccc3c2)cc1,-51.1% (active),-69.9% (active),-78.2% (active),-75.1% (active),-78.3% (active),-40.8% (active),-87.3% (active),-88.5% (active),-78.6% (active)
OCC1(CCCc2ccccc2)CCCN(c2nccc3ccccc23)C1 (configuration not stated),28.3%,-3.12% (active),41.2%,39.2%,12.3%,14.8%,60.3%,29.1%,-15.8% (active)
COc1ccc2[nH]c(O)c(N=NC(=O)COc3ccc(NC(=O)Nc4ccccc4)cc3)c2c1,27.1%,-36.4% (active),56.9%,38.4%,23.7%,29.3%,34.9%,-46.2% (active),13%
COc1ccc(C(=O)/C=C/c2ccc(OCc3ccccc3)c(OC)c2)cc1OC,30.4%,12.6%,30.9%,10.4%,10.5%,12.3%,15.2%,16%,23.8% and 11.1%
CCCCCCCCc1ccc(C(=O)Nc2ccc(C)cc2C(=O)O)cc1C,94.4%,101%,105%,97.2%,93.8%,84%,106%,79.7%,92.8%
O=C(Nc1ccccc1)N1CCN(c2cc(-c3cn(-c4ccccc4)nc3-c3cccc(O)c3)ccn2)CC1,13.1%,67.3%,13.7%,87.5%,63.3%,65.7%,81.8%,39.5%,58.7%
COc1ccc(NC(=O)[C@H](C)N)cc1C(=O)Nc1cccc(C2CC(=O)c3c(cc(OC)c(OC)c3OC)O2)c1 (some centres not stated),53.7%,67.3%,93.2%,99.4%,72.1%,93.9%,109%,87%,76.1%
CC(=O)Oc1ccc(/C=C/C(=O)N[C@@H](Cc2ccccc2)C(O)C(=O)NCc2ccccc2)cc1OC(C)=O (some centres not stated),90.9%,81.6%,71.7%,93.2%,81.9%,78.4%,96.3%,86.3%,78.1%
CC(=O)Nc1ccc(-c2nc3cc(-c4ccc(O)cc4)ccc3n2C)cc1,50.8%,65.6%,50.2%,66%,24.7%,29%,58.9%,57.8%,58.3%
CC(=O)OCC1OC(OC2C(COC(C)=O)OC(n3cc(COc4ccc5ccc(=O)oc5c4)nn3)C(OC(C)=O)C2OC(C)=O)C(OC(C)=O)C(OC(C)=O)C1OC(C)=O (configuration not stated),103%,101%,101%,106%,90.9%,106%,108%,103%,108%
Cc1ccc(C(=O)CSc2nc3ccc(C)cc3c(=O)n2-c2ccc(F)cc2)cc1,52.5%,73.9%,89.6%,89%,78.1%,18.8%,83.5%,93.7%,67.2%
COc1ccc2oc(=O)c(C3(C)NC(=O)c4c(/C=C/C(=O)OC(C)(C)C)cccc4N3)cc2c1 (configuration not stated),6.58% (active),3.69% (active),46.7%,63.8%,24.1%,30%,62.1%,47%,31.7%
COc1ccc(/C=C/c2nc3ccccc3nc2Nc2cccc(C)c2)cc1,77.7%,99.9%,98.3%,95.3%,67.3%,87.3%,116%,97.2%,101%

# Source: PubChem BioAssay (NCI)
